Reference: the supplement of paper PMC9262897, “Low-cost anti-mycobacterial drug discovery using engineered E. coli” (Nature Communications, 2022)
Structures can show the parent of a compound that is named as a salt. ± gives the standard deviation of the averaged measurements.

Tested on: E. coli TESEC Mtb DapB
Experiment: growth (OD600 after 10 h); higher = more growth (less inhibition)
Conditions: arabinose induction (level): High; compound 0.1 mM; raw OD600 reference: median of DMSO wells […], cell-free background 0.041
Method: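 TESEC E. coli strains in which the native enzyme is deleted and replaced by arabinose-inducible Mtb Asd, DapB, CysH or TrpD, each grown in its selective medium. Strains were screened against the Prestwick library at 0.1 mM and 1% DMSO in 384-well format at low and high arabinose induction. Growth is read as OD600 after 10 h in triplicate.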

First: CCOc1ccc2nc(S(N)(=O)=O)sc2c1 [Ethoxzolamide]
Second: COc1cccc(N(C)C(=S)Oc2ccc3c(c2)CCCC3)n1 [Liranaftate]
The growth of the first is lower: 0.172 ± 0.0065 for the first, 0.196 ± 0.013 for the second.

`Nc1nnc(-c2cccc(Cl)c2Cl)c(N)n1` [Lamotrigine] and `Cc1onc(-c2c(Cl)cccc2Cl)c1C(=O)N[C@@H]1C(=O)N2[C@@H]1SC(C)(C)[C@@H]2C(=O)O` [Dicloxacillin sodium salt hydrate] are within error of each other in growth: 0.213 ± 0.015 for the first, 0.188 ± 0.028 for the second.

Going from `C1CCC(C(CC2CCCCN2)C2CCCCC2)CC1` (stereo not given) [Perhexiline maleate] to `CC(=O)O[C@H]1C[C@@H]2CC[C@@H]3[C@H](CC[C@@]4(C)[C@H]3C[C@H]([N+]3(C)CCCCC3)[C@@H]4OC(C)=O)[C@@]2(C)C[C@@H]1N1CCCCC1` [Vecuronium bromide], the growth rises from 0.0462 ± 0.0004 to 0.172 ± 0.019.

Going from `CN(C)CCOc1ccc(/C(=C(/CCCl)c2ccccc2)c2ccccc2)cc1` [Toremifene] to `CCCCC(=O)N(Cc1ccc(-c2ccccc2-c2nnn[nH]2)cc1)[C@H](C(=O)O)C(C)C` [Valsartan], the growth rises from 0.0495 ± 0.0014 to 0.211 ± 0.011.

Going from `CC(C(O)c1ccc(O)cc1)N1CCC(Cc2ccccc2)CC1` (stereo not given) [Ifenprodil tartrate] to `CC[C@]12CCCN3CCc4c(n(c5ccccc45)C(=O)C1)[C@@H]32` [Eburnamonine (-)], the growth falls from 0.1878 ± 0.00062 to 0.176 ± 0.0063.

Going from `CCN(CC)CCNC(=O)c1cc(Cl)c(N)cc1OC` [Metoclopramide monohydrochloride] to `COc1cc2nc(N(C)CCCNC(=O)C3CCCO3)nc(N)c2cc1OC` (stereo not given) [Alfuzosin hydrochloride], the growth rises from 0.193 ± 0.01 to 0.217 ± 0.007.

Compared with `O=S(=O)(O)CCS` [Mesna], `NC(=O)OCC(COC(N)=O)c1ccccc1` [Felbamate] is higher in growth: 0.204 ± 0.009 for the first, 0.224 ± 0.0049 for the second.

`CNC(=C[N+](=O)[O-])NCCSCc1ccc(CN(C)C)o1` [Ranitidine hydrochloride] and `C=CCOc1ccccc1OCC(O)CNC(C)C` (stereo not given) [Oxprenolol hydrochloride] are within error of each other in growth: 0.191 ± 0.011 for the first, 0.204 ± 0.0052 for the second.

`CC(C)(C)NCC(O)COc1cccc2c1CCC(=O)N2` (stereo not given) [Carteolol hydrochloride] and `CC1(C)OC(=O)NC1=O` [Dimethadione] are within error of each other in growth: 0.187 ± 0.0085 for the first, 0.182 ± 0.0086 for the second.

Compared with `CO[C@@H]1[C@@H](O[C@@H]2O[C@H](C)[C@@H](O[C@H]3C[C@@](C)(O)[C@@H](OC(=O)CC(C)C)[C@H](C)O3)[C@H](N(C)C)[C@H]2O)[C@@H](CC=O)C[C@@H](C)[C@@H](O)/C=C/C=C/C[C@@H](C)OC(=O)C[C@H]1OC(C)=O` [Josamycin], `C=Cc1c(C)c2cc3nc(cc4[nH]c(cc5nc(cc1[nH]2)C(C)=C5CCC(=O)O)c(CCC(=O)OC)c4C)[C@@]1(C)C3=CC=C(C(=O)OC)C1C(=O)OC.C=Cc1c(C)c2cc3nc(cc4[nH]c(cc5nc(cc1[nH]2)C(C)=C5CCC(=O)OC)c(CCC(=O)O)c4C)[C@@]1(C)C3=CC=C(C(=O)OC)C1C(=O)OC` (stereo not given in full) [Verteporfin] is higher in growth: 0.0494 ± 0.00059 for the first, 0.211 ± 0.024 for the second.

Same assay, conditions: arabinose induction (level): Low; compound 0.1 mM; raw OD600 reference: median of DMSO wells 0.227, cell-free background 0.041

Compared with `CCOc1ccc2nc(S(N)(=O)=O)sc2c1` [Ethoxzolamide], `COc1cccc(N(C)C(=S)Oc2ccc3c(c2)CCCC3)n1` [Liranaftate] is higher in growth: 0.187 ± 0.017 for the first, 0.224 ± 0.0065 for the second.

Going from `Nc1nnc(-c2cccc(Cl)c2Cl)c(N)n1` [Lamotrigine] to `Cc1onc(-c2c(Cl)cccc2Cl)c1C(=O)N[C@@H]1C(=O)N2[C@@H]1SC(C)(C)[C@@H]2C(=O)O` [Dicloxacillin sodium salt hydrate], the growth rises from 0.132 ± 0.0074 to 0.226 ± 0.018.

First: C1CCC(C(CC2CCCCN2)C2CCCCC2)CC1 (stereo not given) [Perhexiline maleate]
Second: CC(=O)O[C@H]1C[C@@H]2CC[C@@H]3[C@H](CC[C@@]4(C)[C@H]3C[C@H]([N+]3(C)CCCCC3)[C@@H]4OC(C)=O)[C@@]2(C)C[C@@H]1N1CCCCC1 [Vecuronium bromide]
The growth of the first is lower: 0.0474 ± 0.002 for the first, 0.216 ± 0.022 for the second.

First: CN(C)CCOc1ccc(/C(=C(/CCCl)c2ccccc2)c2ccccc2)cc1 [Toremifene]
Second: CCCCC(=O)N(Cc1ccc(-c2ccccc2-c2nnn[nH]2)cc1)[C@H](C(=O)O)C(C)C [Valsartan]
The growth of the first is lower: 0.0508 ± 0.001 for the first, 0.257 ± 0.03 for the second.

Going from `CC(C(O)c1ccc(O)cc1)N1CCC(Cc2ccccc2)CC1` (stereo not given) [Ifenprodil tartrate] to `CC[C@]12CCCN3CCc4c(n(c5ccccc45)C(=O)C1)[C@@H]32` [Eburnamonine (-)], the growth falls from 0.227 ± 0.036 to 0.176 ± 0.012.

`CCN(CC)CCNC(=O)c1cc(Cl)c(N)cc1OC` [Metoclopramide monohydrochloride] and `COc1cc2nc(N(C)CCCNC(=O)C3CCCO3)nc(N)c2cc1OC` (stereo not given) [Alfuzosin hydrochloride] are within error of each other in growth: 0.221 ± 0.018 for the first, 0.229 ± 0.006 for the second.

`O=S(=O)(O)CCS` [Mesna] and `NC(=O)OCC(COC(N)=O)c1ccccc1` [Felbamate] are within error of each other in growth: 0.214 ± 0.046 for the first, 0.212 ± 0.0076 for the second.

`CNC(=C[N+](=O)[O-])NCCSCc1ccc(CN(C)C)o1` [Ranitidine hydrochloride] and `C=CCOc1ccccc1OCC(O)CNC(C)C` (stereo not given) [Oxprenolol hydrochloride] are within error of each other in growth: 0.234 ± 0.032 for the first, 0.225 ± 0.031 for the second.

`CC(C)(C)NCC(O)COc1cccc2c1CCC(=O)N2` (stereo not given) [Carteolol hydrochloride] and `CC1(C)OC(=O)NC1=O` [Dimethadione] are within error of each other in growth: 0.217 ± 0.022 for the first, 0.199 ± 0.05 for the second.

Compared with `CO[C@@H]1[C@@H](O[C@@H]2O[C@H](C)[C@@H](O[C@H]3C[C@@](C)(O)[C@@H](OC(=O)CC(C)C)[C@H](C)O3)[C@H](N(C)C)[C@H]2O)[C@@H](CC=O)C[C@@H](C)[C@@H](O)/C=C/C=C/C[C@@H](C)OC(=O)C[C@H]1OC(C)=O` [Josamycin], `C=Cc1c(C)c2cc3nc(cc4[nH]c(cc5nc(cc1[nH]2)C(C)=C5CCC(=O)O)c(CCC(=O)OC)c4C)[C@@]1(C)C3=CC=C(C(=O)OC)C1C(=O)OC.C=Cc1c(C)c2cc3nc(cc4[nH]c(cc5nc(cc1[nH]2)C(C)=C5CCC(=O)OC)c(CCC(=O)O)c4C)[C@@]1(C)C3=CC=C(C(=O)OC)C1C(=O)OC` (stereo not given in full) [Verteporfin] is higher in growth: 0.0568 ± 0.0075 for the first, 0.277 ± 0.043 for the second.
